Publication PMC12136788
Changes are numbered by the printed parent chain. The full ranking holds about 5,800 sequences; the median of “enrichment r” is about 0.54, and the highest 2% start at about 16. Only a selection was taken, and the highest values are over-represented in it overall.

B1: chr2:190659421:190659522:+|CDS|ENSG00000138386|unk|FALSE|unique (ssRNA)
RNA: GGGAGUUCUACAGUCCGACGAUCAGAGACUGGGUCACAAACCCUGGGCUUUUCAAUCAGCCACUGACUUCCCUUCCUGUCAGUAGCAUACCCAUCUAUAAAUUACCAGAGGGAUCACCAACAUGGCUGGGAAUAUCCUGCAGUCAACAGAGGAUUGAGCAUCA
B2: chr10:16593140:16593241:-|3pUTR|ENSG00000148484|unk|total|mutant (ssRNA)
RNA: GGGAGUUCUACAGUCCGACGAUCUUAUUUUUCUUUUCACUCUCUUUCUAAUGCUUCCCACCUUACCUUUCCGAUUCUUUUGCCCGGUGGGAGAUUGUUAUAAGGUCUUUAAACCAUUUCCAUUUGUUUCUUUAACAUUACCAACAACAGAGGAUUGAGCAUCA
B3: chr5:72207278:72207408:+|3pUTR|ENSG00000131711|msi1_unk|FALSE|overlapping (ssRNA)
RNA: GGGAGUUCUACAGUCCGACGAUCAGAGAACAAUGACCUCAUUUUAUUUUCUAUGUUAGUUAUUUAUUUCAAAAUUAACAUUUUAGUUGAUUUUUGUCUGAUAAGUCUAUGUUUUGCACUGCUAACUAUGAUGAGGGUUUAAAACAACAGAGGAUUGAGCAUCA
B4: chr7:137014887:137014989:+|CDS|ENSG00000181072|unk|FALSE|unique (ssRNA)
RNA: GGGAGUUCUACAGUCCGACGAUCGCUACUUGGCUACUGAUUAGAGAACGCAAAAUGAAUAACUCAACAAACUCCUCUAACAAUAGCCUGGCUCUUACAAGUCCUUAUAAGACAUUUGAAGUGGUGUUUAUUGUCCUGGUGGCUCAACAGAGGAUUGAGCAUCA
B5: chr1:204554719:204554820:+|3pUTR|ENSG00000198625|unk|FALSE|unique (ssRNA)
RNA: GGGAGUUCUACAGUCCGACGAUCAAGUACUUUCUUUUGACAGAAAUUUUCAUUCUGCUUGCCAUUGCUAUAUUCUCCCUUUAUAGGAGCCAUUGGAUUUCUUUCCUUUUGUGGGAAAUGUCCCAUUAGCAUUUUCAGAUCUUUCAACAGAGGAUUGAGCAUCA
B6: chr12:76028832:76028933:-|3pUTR|ENSG00000139289|msi1|FALSE|unique (ssRNA)
RNA: GGGAGUUCUACAGUCCGACGAUCAAAGGAAAAGACUGGAUAAACACAGGAUUUUCAGUAAGAAAACAACCCCAGUCUUGUCUUAGAAGCCACUUGUUGAGGAGUCUGUUGGGGGAAAAAAGAGGAUAUGCUUUUAAAGGUAGACAACAGAGGAUUGAGCAUCA
B7: chr8:41263181:41263319:-|3pUTR|ENSG00000104332|msi1|FALSE|unique (ssRNA)
RNA: GGGAGUUCUACAGUCCGACGAUCCUUAAGUGAUUUGCCUGUAAUUUUGGAUGAUUAAAAAAUGUGUAUAUAUAUUAGCUAAUUAGAAAUAUUCUACUUCUCUGUUGUCAAACUGAAAUUCAGAGCAAGUUCCUGAGUGCGUGGCAACAGAGGAUUGAGCAUCA
B8: chrX:120258281:120258382:+|3pUTR|ENSG00000177485|msi1|FALSE|bound_elsewhere (ssRNA)
RNA: GGGAGUUCUACAGUCCGACGAUCUGUACAAUCUUCCCUGUCAUGACUUUAAGUUCUACUUUUCAUUAACCAUGGCCUGAUAUUAGUUCUUAGAGCUUCUUGUGGCAAAAAUAAAAUGAUUUAAUUCUGAUGUUUGAGUGCGUGCAACAGAGGAUUGAGCAUCA
B9: chr8:41263181:41263319:-|3pUTR|ENSG00000104332|msi1|total|mutant (ssRNA)
RNA: B7 RNA with U75C, A76C, U83C, A84C
B10: chr10:17237356:17237519:+|3pUTR|ENSG00000026025|msi1_unk|total|mutant (ssRNA)
RNA: GGGAGUUCUACAGUCCGACGAUCAGACCGAUUUGGAACCGGAAUAAGCUCCCGUUCUUAACAACCGACACUCCUACAAGAUUCCGAAAAAAGUUUACAACAUAAUCCCGUUUACAGAAAAAUCUUGUGCCCGAAUACUUUUUACAACAGAGGAUUGAGCAUCA
B11: chr6:117694021:117694122:+|CDS|ENSG00000153989|msi1|FALSE|unique (ssRNA)
RNA: GGGAGUUCUACAGUCCGACGAUCGCUGUCUCCGGAAGAUGGAAAAGCAGAUAUUGUAAGAGCUGCUCAGGACUUUUGCCAGUUAGUAGCCCAGAAGCAAAAGAGACCCACAGAUUUGGAUGUAGAUACGUUAGCCAGUUUACUCAACAGAGGAUUGAGCAUCA
B12: chr6:105096826:105097152:-|3pUTR|ENSG00000112276|msi1|FALSE|unique (ssRNA)
RNA: GGGAGUUCUACAGUCCGACGAUCACUUGCAACCUAGUUUUAAAAUACAUGAGGAUUUUAUGAAAGCUUUAUACAGACAUUUAUAGGAAACUCAUUCUUUGAUUUUAGGUGCCAUUUAAAUUGAUAACACUUACUUUAUAAAAACAACAGAGGAUUGAGCAUCA
B13: chr6:117694021:117694122:+|CDS|ENSG00000153989|msi1|total|mutant (ssRNA)
RNA: B11 RNA with U83C, A84C, U86C, A87C, U122C, A123C, U131C, A132C
B14: chr10:17237356:17237519:+|3pUTR|ENSG00000026025|msi1_unk|FALSE|overlapping (ssRNA)
RNA: GGGAGUUCUACAGUCCGACGAUCAGAUAGAUUUGGAAUAGGAAUAAGCUCUAGUUCUUAACAACCGACACUCCUACAAGAUUUAGAAAAAAGUUUACAACAUAAUCUAGUUUACAGAAAAAUCUUGUGCUAGAAUACUUUUUACAACAGAGGAUUGAGCAUCA

What follows are binders tested against MSI1 full-length (mouse, UniProt Q61474 1-362) (assay: nsRBNS (natural sequence RNA bind-n-seq); RBNS binding buffer (assumed for nsRBNS): 25 mM Tris pH 7.5, 150 mM KCl, 3 mM MgCl2, 0.01% Triton X-100, 500 ug/ml BSA, 20 U/ml SUPERase-In, 4 C; UNK is unkempt and MSI1 is Musashi-1; names of the RNAs are library labels; protein concentration not given here; high values mean tight binding).
Sequence of MSI1 full-length (Q61474 whole entry): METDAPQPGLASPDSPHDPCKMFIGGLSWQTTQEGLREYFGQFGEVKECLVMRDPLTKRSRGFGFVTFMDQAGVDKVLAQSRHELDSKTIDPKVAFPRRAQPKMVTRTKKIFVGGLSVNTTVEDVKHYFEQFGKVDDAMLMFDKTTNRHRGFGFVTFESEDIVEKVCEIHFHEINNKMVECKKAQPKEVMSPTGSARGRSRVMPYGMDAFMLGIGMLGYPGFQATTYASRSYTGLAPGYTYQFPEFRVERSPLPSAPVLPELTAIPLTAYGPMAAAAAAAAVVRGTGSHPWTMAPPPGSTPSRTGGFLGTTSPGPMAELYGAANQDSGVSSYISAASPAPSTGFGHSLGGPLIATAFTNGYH

Going from B1 to B2, the binding signal rises from 0.584 enrichment R to 1.23 enrichment R.

First: B3
Second: B4
The binding signal of the first is higher: 1.11 enrichment R for the first, 0.188 enrichment R for the second.

Going from B5 to B6, the binding signal rises from 0.583 enrichment R to 0.854 enrichment R.

Going from B7 to B8, the binding signal falls from 21.3 enrichment R to 0.662 enrichment R.

Going from B9 to B10, the binding signal falls from 0.429 enrichment R to 0.307 enrichment R.

Going from B11 to B12, the binding signal falls from 17.5 enrichment R to 1.13 enrichment R.

Compared with B13, B14 is higher in binding signal: 0.409 enrichment R for the first, 20.9 enrichment R for the second.
